Screens from PubChem BioAssay.
Most compounds without a hit are left out; they make up all but 6.6% or so of the library.
MPTP inh: inhibitors of mitochondrial permeability transition pore; isolated mouse mitochondria, Ca2+ swelling absorbance, 30 min; inhibition, % at 10 µM; hit rate 1.4% among 360,000;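 active = inhibition of 50% or more, scaled per plate between neutral and stimulator controls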;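 note: 0% = DMSO wells given calcium and 100% = 1 mM EGTA wells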
NR3A LBD binder: modulates the human NR3A ligand-binding domain; hit rate 2.5% among 340,000; AID 1259313; NR3A LBD differential scanning fluorimetry, Tm shift; 0% = protein alone, 100% = glycine-bound protein; Tm shift relative to glycine control, % at 25 µM;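 active = melting temperature shift of at least 10% of the positive control shift, at one fixed dose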
Gli-Sufu antag: blocks Gli-Sufu signaling in a luciferase reporter | inhibition, % at 5 µM | hit rate 0.74% among 340,000 | Sufu-KO-LIGHT fibroblasts, Gli luciferase reporter luminescence;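 active = inhibition above about 55%, limit read from the data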;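 note: 0% = DMSO-treated cells and 100% = wells with medium but no cells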
Beta apoptosis: beta cell apoptosis inhibition | INS-1E cytokine-induced death, ATP luminescence, 48 h; percent of positive-control rescue, neutral wells zero | protection from apoptosis, % (no concentration beside the values) | hit rate 0.8% among 300,000;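 active = Every replicate reaches about 75%, or at least half do and their mean reaches it too, limit read from the data; inconclusive = At least half of replicates reach the limit but their mean does not; inactive = Under half of replicates reach the limit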;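 note: 0% = cytokine-treated negative control wells and 100% = positive control rescue; higher means more ATP so stronger rescue from cytokine killing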
CSC inhib: blocks cancer stem cells; hit rate 1.1% among 300,000; cancer stem cell-like cells viability, luminescence; AID 2717; inhibition, % at 7.5 µM; in the data active = inhibition above about 75%; inconclusive = no clear call, values can overlap the other calls; tested in HMLE shEcad cells
Mdm2 MdmX PPI: disrupts the human Mdm2-MdmX interaction | O15151+Q00987 | SaOS-2 split-luciferase Mdm2/MdmX complementation, luminescence | inhibition, % at 8 µM | hit rate 3% among 330,000 | AID 485346;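 active = inhibition of at least 50% at 8 µM in the primary screen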
Target sequence (O15151 whole entry, looked up): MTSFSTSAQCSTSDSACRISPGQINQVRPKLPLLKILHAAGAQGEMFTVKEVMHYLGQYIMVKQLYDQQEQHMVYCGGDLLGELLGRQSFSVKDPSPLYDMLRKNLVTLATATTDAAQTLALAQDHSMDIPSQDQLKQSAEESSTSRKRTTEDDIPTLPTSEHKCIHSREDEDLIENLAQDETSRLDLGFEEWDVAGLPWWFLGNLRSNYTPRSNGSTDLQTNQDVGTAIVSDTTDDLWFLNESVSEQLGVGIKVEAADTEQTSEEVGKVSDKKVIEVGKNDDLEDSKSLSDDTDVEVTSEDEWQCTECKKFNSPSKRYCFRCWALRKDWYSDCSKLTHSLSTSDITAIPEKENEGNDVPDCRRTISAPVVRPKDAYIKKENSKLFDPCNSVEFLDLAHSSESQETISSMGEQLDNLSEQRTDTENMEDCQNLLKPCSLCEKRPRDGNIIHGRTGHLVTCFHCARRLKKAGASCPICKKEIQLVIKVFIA
Target sequence (Q00987 whole entry, looked up): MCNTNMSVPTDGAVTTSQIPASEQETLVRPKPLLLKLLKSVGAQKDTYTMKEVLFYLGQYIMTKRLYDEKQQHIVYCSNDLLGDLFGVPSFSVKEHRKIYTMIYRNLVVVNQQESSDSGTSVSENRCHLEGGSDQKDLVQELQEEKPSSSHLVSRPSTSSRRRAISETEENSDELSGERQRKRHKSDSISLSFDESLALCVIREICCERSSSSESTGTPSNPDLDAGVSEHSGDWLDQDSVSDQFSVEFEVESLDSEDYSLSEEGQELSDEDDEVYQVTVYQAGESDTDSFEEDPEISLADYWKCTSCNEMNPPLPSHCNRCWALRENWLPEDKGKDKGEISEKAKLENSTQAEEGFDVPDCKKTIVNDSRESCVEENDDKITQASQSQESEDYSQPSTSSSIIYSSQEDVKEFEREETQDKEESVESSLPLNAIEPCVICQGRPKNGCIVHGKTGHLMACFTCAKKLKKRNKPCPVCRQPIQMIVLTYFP
Starred values were filed as active, the others as inactive; ? = inconclusive; / = not tested or not shown.

SMILES | MPTP inh | NR3A LBD binder | Gli-Sufu antag | Beta apoptosis | CSC inhib | Mdm2 MdmX PPI
COc1ccccc1CNC(=O)c1nn(C)c2c1CS(=O)(=O)c1ccccc1-2 | -2 | 18* | 19 | / | -14 | 5
COC(=O)c1[nH]c2ccc(F)cc2c1NC(=O)C1=COCCO1 | -1 | 17* | 5 | -7 | -10 | 9
COc1cc(CNc2ccc(CNc3ncn[nH]3)cc2)ccc1OCc1ccccc1 | 5 | -2 | -12 | -10 | 90* | -10
CS(=O)(=O)c1nc(-c2ccc(F)cc2)cc(C(F)(F)F)n1 | 0 | 1 | -2 | / | / | /
COc1ccc(CCCNC(=O)C2Cc3c(-c4cccc(NC(C)=O)c4)ccnc3O2)cc1 (stereo unspecified) | 1 | / | / | / | / | /
Cn1c(=N)c(S(=O)(=O)c2ccccc2)cc2c(=O)n3ccccc3nc21 | 0 | 5 | 15 | 3 | -4 | 22
CCOc1ccc(CCNC(=O)c2cc(C)nc3ccccc23)cc1OCC | -1 | -1 | 6 | -6 | -4 | 13
CN(c1ccccc1)S(=O)(=O)c1cccc(C(=O)OCC(=O)NCc2ccc3c(c2)OCO3)c1 | 2 | 13* | -18 | -5 | -10 | 10
Cc1ccc(N=c2ssnc2Cl)cc1 | 1 | 22* | 3 | -1 | -1 | -6
O=C(O)c1cccc(NC(=O)c2cn(-c3ccccc3)nc2-c2cccc(Br)c2)c1 | 1 | 15* | -4 | -2 | 7 | 5
CN1CCN(CCCCC(=O)c2ccccc2)CC1 | 2 | -1 | -1 | -7 | 35 | 18
CN1C[C@@H]2[C@@H]3C(=O)N(C)C(=O)[C@@H]3[C@](C)(C1=O)N2C(=O)c1ccc(F)cc1 | -1 | 10* | 8 | / | / | /
Cc1ccc(S(=O)(=O)Oc2ccc(/C=C(/NC(=O)c3ccccc3)C(=O)NCC(=O)O)cc2)cc1 | -3 | 1 | -5 | -1 | 1 | -23
CCN(CC)C(=O)Cn1c(=O)n(-c2ccccc2)c(=O)c2c3c(sc21)CCC3 | 1 | 2 | 1 | -3 | -6 | -11
CC(NC(=O)COC(=O)c1ccc2c(c1)S(=O)(=O)N=C1CCCCCN12)C12CC3CC(CC(C3)C1)C2 (stereo unspecified) | 2 | 18* | -1 | 47 | 11 | 2
CC(C)C(=O)OC1CCS(=O)(=O)c2sccc21 (stereo unspecified) | -1 | -2 | 2 | 0 | -8 | 7
O=[N+]([O-])c1ccc(-c2nc(NCc3cccnc3)c3ccccc3n2)cc1 | 2 | 37* | 5 | 1 | 16 | 29
O=C(c1ccc(S(=O)(=O)Nc2cccc(C(F)(F)F)c2)cc1)N1CCC1 | 0 | 16* | 6 | -3 | -10 | 2
CCC/C(=C1/c2ccccc2C(=O)N1c1ccccc1)c1ccc2c(c1)OCCO2 | 1 | -4 | 19 | -11 | 89* | 29
Cc1cc(O)c(-c2cc(C(=O)NCCc3ccc(S(N)(=O)=O)cc3)[nH]n2)cc1C | 4 | 22* | 5 | 3 | 3 | 12
COc1ccccc1CNC(=O)C1(c2ccc(Cl)cc2)CC1 | 0 | 0 | -10 | 3 | -5 | 16
O=C(NCc1ccco1)C12CC3CC(CC(C3)C1)C2 | -13 | -1 | 6 | -7 | 5 | -31
CN(C)CCN(Cc1ccco1)S(=O)(=O)c1ccc(-c2ccc(=O)[nH]n2)s1 | 0 | 14* | / | 6 | 11 | 9
O=C(CN1C(=O)C(=O)N(Cc2ccccc2)C1=O)Nc1ccc(OC(F)F)cc1 | 1 | 16* | -5 | -4 | -6 | -15
COc1ccc(CN2CC[C@H]3C=CCc4cccc(c43)C2)cc1 | 7 | -1 | -2 | 7 | 13 | -1
SMILES | MPTP inh | NR3A LBD binder | Gli-Sufu antag | Beta apoptosis | CSC inhib | Mdm2 MdmX PPI
CC1(C)Cc2ccccc2-c2nc(NN)[nH]c(=O)c21 | -2 | 0 | 3 | -1 | 12 | 0
Cc1ccc(/C=N/NC(=O)c2nnn(-c3nonc3N)c2CN(C)c2ccccc2)s1 | -2 | 18* | -2 | -2 | 14 | 1
Cc1ccc(S(=O)(=O)N2[C@@H](CO)CO[C@H]2CC(=O)OCc2ccccc2)cc1 | 0 | / | / | / | / | /
Cc1nc(NC(=O)CC(C)C)sc1-c1csc(Nc2ccc(Cl)cc2Cl)n1 | 1 | 4 | -1 | 8 | 80* | -2
CC1CCc2c(sc(NC(=O)CSc3nc(N)cc(=O)[nH]3)c2C(N)=O)C1 (stereo unspecified) | 2 | -2 | 9 | / | / | 17
O=C(CC1SC(=Nc2cccc3ccccc23)N(Cc2ccccn2)C1=O)Nc1ccccc1Br (stereo unspecified) | -5 | -2 | -2 | -8 | 18 | 3
Fc1ccc(-[n+]2nc(Nc3ccccc3)sc2-c2ccc(OCc3ccccc3)cc2)cc1 | 1 | -2 | -7 | -1 | 16 | 1
COc1ccc2nc(N/C(N)=N/C(=S)Nc3ccccc3)nc(C)c2c1 | -2 | 19* | -1 | -3 | / | 26
O=C(Nc1cc(Br)ccc1O)c1cnn2c(C(F)F)cc(C3CC3)nc12 | 5 | 14* | 19 | 8 | 3 | 17
CC(OC(=O)Cn1[nH]c(=O)c2ccccc2c1=O)C(=O)Nc1cccc(Cl)c1 (stereo unspecified) | -1 | 0 | -7 | 2 | 0 | -14
O=C1c2cccc3c([N+](=O)[O-])ccc(c23)C(=O)N1Cc1cccnc1 | 2 | 2 | 3 | / | / | /
COc1ccc(OC)c(NC(=O)CSc2nnc(NC(=O)c3ccco3)s2)c1 | 0 | -8 | 2 | 0 | -10 | 15
Nc1cc(S(=O)(=O)N2CCCCC2)ccc1N1CCOCC1 | -2 | -1 | -2 | -12 | -1 | 14
COCCN(CC(=O)Nc1cccc(C)c1C)C(=O)c1cc2c(s1)CCC2 | -2 | 1 | 4 | -2 | / | 17
COc1cc2c(cc1NC(=O)/C=C/c1cc(OC)c(OC)c(OC)c1)oc1ccccc12 | 0 | 27* | 12 | 0 | 48 | 42
CCn1c(CNC(=O)c2cccc(C)c2)nnc1SCC(=O)N1CCOCC1 | 0 | 3 | -1 | 0 | -27 | -5
COc1ccc(N(CC(=O)Nc2cc(OC)c(OC)cc2C(=O)O)S(=O)(=O)c2c(C)noc2C)cc1 | 0 | 1 | 0 | -2 | -3 | 13
O=C(Nc1ccc2c(c1)OCO2)c1ccc(Br)s1 | -1 | 21* | -80 | 13 | 14 | -197
O=C(C[N+]1(CC#Cc2ccccc2)CCCCC1)c1ccccc1 | 0 | -1 | 11 | -3 | -3 | -27
CC(=O)N1CCc2cc(S(=O)(=O)N3CCOCC3)ccc21 | -2 | 0 | 8 | -1 | -8 | -3
Cc1sc(NC(=O)Nc2ccccc2)c(C(N)=O)c1C | 0 | 13* | -62 | -9 | 0 | -41
O=C(Nc1ccc(O)c2c(=O)cc(-c3ccccc3Cl)oc12)c1ccccc1Cl | -1 | 1 | 1 | -1 | 5 | -4
Cc1ccccc1N=C1SC(CC(=O)Nc2ccc3ccccc3c2)C(=O)N1Cc1ccccn1 (stereo unspecified) | -6 | 22* | 7 | 3 | 78* | 36
